Measured values published in PubChem BioAssay (NCI).
The panel holds about 83,000 compounds, 20% with a hit somewhere; the sample as a whole holds those more often.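 48-hour exposure, single concentration, 96-well plates; percent growth endpoint where 0 means no net growth. Active: below 10.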 Activity calls are given as the source filed them.

Experiments:
Assay in all cases: NCI-60 one-dose screen, 48 h (100 = growth as untreated, 0 = no growth, -100 = all killed)
Details in all cases: 10 µM unless noted
NCI-H23 lung = tested on: NCI-H23 lung
NCI-H226 lung = tested on: NCI-H226 lung
NCI-H322M lung = tested on: NCI-H322M lung
HOP-62 NSCLC = tested on: HOP-62 NSCLC
NCI-H460 lung = tested on: NCI-H460 lung
HOP-92 NSCLC = tested on: HOP-92 NSCLC
NCI-H522 lung = tested on: NCI-H522 lung
A549/ATCC NSCLC = tested on: A549/ATCC NSCLC
786-0 renal = tested on: 786-0 renal
COLO 205 colon = tested on: COLO 205 colon
DU-145 prostate = tested on: DU-145 prostate
K-562 leukemia = tested on: K-562 leukemia
MALME-3M melanoma = tested on: MALME-3M melanoma
MDA-MB-231 breast = tested on: MDA-MB-231 breast
RXF 393 renal = tested on: RXF 393 renal
SF-268 CNS = tested on: SF-268 CNS
SF-295 CNS = tested on: SF-295 CNS
SF-539 CNS = tested on: SF-539 CNS
UACC-257 melanoma = tested on: UACC-257 melanoma
M14 melanoma = tested on: M14 melanoma

Measured: growth

Cn1cc(-c2csc(-c3cn(CCN4CCOCC4)c4ccc(F)cc34)n2)c2cccnc21
inactive: NCI-H23 lung 22.5% | NCI-H226 lung 16.6% | NCI-H322M lung 73.3% | NCI-H460 lung 44.6% | HOP-92 NSCLC 27.2% | A549/ATCC NSCLC 22.5% | 786-0 renal 56.3% | COLO 205 colon 15.9% | DU-145 prostate 40.1% | MALME-3M melanoma 53% | MDA-MB-231 breast 35.1% | RXF 393 renal 71% | SF-268 CNS 41.7% | SF-295 CNS 29.2% | SF-539 CNS 61.5% | UACC-257 melanoma 71%
active: HOP-62 NSCLC 8.52% | NCI-H522 lung -0.645% | K-562 leukemia 9.34% | M14 melanoma 8.08%

CC(=O)c1ccc(C(=O)NCC2CCC3(CC2)OOC2(CCCCC2)OO3)cc1
active: HOP-92 NSCLC -31.4% | 786-0 renal -70.5%
inactive: NCI-H23 lung 22.8% | NCI-H226 lung 85.8% | NCI-H322M lung 89.8% | HOP-62 NSCLC 16.4% | NCI-H460 lung 88.1% | NCI-H522 lung 60.8% | A549/ATCC NSCLC 23.5% | COLO 205 colon 97.1% | DU-145 prostate 32.8% | K-562 leukemia 56.2% | MALME-3M melanoma 74% | MDA-MB-231 breast 70.9% | RXF 393 renal 84.7% | SF-268 CNS 87.9% | SF-295 CNS 94.9% | SF-539 CNS 66.6% | UACC-257 melanoma 84.7% | M14 melanoma 90.2%

CC1=C(CCCOC(=O)CN)C2=C(C)C3(CC3)[C@@](C)(O)C(=O)C2=C1
active: NCI-H23 lung 9.41% | RXF 393 renal -16.4%
inactive: NCI-H226 lung 90.5% | NCI-H322M lung 97.1% | HOP-62 NSCLC 71.5% | NCI-H460 lung 15.3% | HOP-92 NSCLC 70.5% | NCI-H522 lung 66.2% | A549/ATCC NSCLC 68.7% | 786-0 renal 78.8% | COLO 205 colon 49.6% | DU-145 prostate 17% | K-562 leukemia 90.2% | MALME-3M melanoma 114% | MDA-MB-231 breast 95.2% | SF-268 CNS 48.7% | SF-295 CNS 86.8% | SF-539 CNS 94% | UACC-257 melanoma 86% | M14 melanoma 73.8%

O=C1N[C@@H]2[C@@H](O)[C@@H](O)[C@H](O)C[C@H]2c2cc3c(c(O)c21)OCO3
active: NCI-H23 lung -14.9% | NCI-H226 lung -38.3% | NCI-H322M lung -14.7% | HOP-62 NSCLC -18.9% | NCI-H460 lung -15.1% | HOP-92 NSCLC -19% | NCI-H522 lung -32.6% | A549/ATCC NSCLC -8.4% | 786-0 renal -10.8% | COLO 205 colon -38.2% | DU-145 prostate -19.1% | K-562 leukemia 1.86% | MALME-3M melanoma -48.7% | MDA-MB-231 breast -27.9% | RXF 393 renal -37.3% | SF-268 CNS -4.43% | SF-295 CNS -11.5% | SF-539 CNS -29.7% | UACC-257 melanoma -21.8% | M14 melanoma -81.7%

CC(=O)O[C@H]1C(=O)[C@@]2(C)[C@H]([C@H](OC(=O)c3ccccc3)[C@]3(O)C[C@H](OC(=O)[C@H](OC(=O)OCC4COC(C)(C)O4)[C@@H](NC(=O)c4ccccc4)c4ccccc4)C(C)=C1C3(C)C)[C@]1(OC(C)=O)CO[C@@H]1C[C@@H]2O (stereo not given in full)
active: COLO 205 colon 7.19% | M14 melanoma -14.7%
inactive: NCI-H23 lung 37.8% | NCI-H226 lung 72.8% | NCI-H322M lung 40.6% | HOP-62 NSCLC 48.1% | NCI-H460 lung 13.1% | HOP-92 NSCLC 74% | NCI-H522 lung 38.7% | A549/ATCC NSCLC 30% | 786-0 renal 54.2% | DU-145 prostate 22.9% | K-562 leukemia 19.8% | MALME-3M melanoma 45% | MDA-MB-231 breast 39.9% | RXF 393 renal 32.9% | SF-268 CNS 61.1% | SF-295 CNS 17.5% | SF-539 CNS 24.9% | UACC-257 melanoma 59.4%

CCCC[C@H](NC(=O)[C@H]1CCCCN1C)C(=O)N(C)[C@H](C[C@@H](OC(C)=O)c1nc(C(=O)N[C@@H](Cc2ccccc2)C[C@H](C)C(=O)OCC)cs1)C(C)C
inactive: NCI-H23 lung 27.1% | NCI-H226 lung 32.8% | NCI-H322M lung 32.9% | HOP-62 NSCLC 18.1% | HOP-92 NSCLC 18.1% | A549/ATCC NSCLC 11% | DU-145 prostate 16.2% | MALME-3M melanoma 37.4% | RXF 393 renal 28.8% | SF-268 CNS 21.6% | SF-295 CNS 16.9% | UACC-257 melanoma 49.5%
active: NCI-H460 lung 6.75% | NCI-H522 lung -25% | 786-0 renal 3.81% | COLO 205 colon -69.9% | K-562 leukemia 7.31% | MDA-MB-231 breast 5.49% | SF-539 CNS -11.1% | M14 melanoma 1.33%

O=C([O][Hg][c]1ccccc1)c1ccccc1
inactive: NCI-H226 lung 96.4% | NCI-H322M lung 67.7% | NCI-H460 lung 11.7% | A549/ATCC NSCLC 76.2% | SF-295 CNS 56.8% | SF-539 CNS 19.4%
active: NCI-H23 lung 1.89% | HOP-62 NSCLC -33.7% | HOP-92 NSCLC -61.3% | NCI-H522 lung -64.1% | 786-0 renal -93.8% | COLO 205 colon -70% | DU-145 prostate -35.7% | K-562 leukemia -21.4% | MALME-3M melanoma -4.96% | MDA-MB-231 breast -53.1% | RXF 393 renal -72.4% | SF-268 CNS -34.9% | UACC-257 melanoma -30% | M14 melanoma -68.3%
